In PubChem BioAssay (NCI):
This is part of a sample that, as a whole, favours compounds with a hit. Of some 83,000 tested, about 20% had one in any assay.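 Results are percent growth after 48 hours of single-concentration exposure. 100 means growth as in untreated cells, lower positive values show inhibition; negative values down to -100 show cell death.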 The source made the active and inactive calls. How the source made its calls: active means growth percent below 10; inactive means the rest.

Legend:
Experiment in all cases: NCI-60 one-dose screen, 48 h (100 = growth as untreated, 0 = no growth, -100 = all killed)
Settings in all cases: 10 µM unless noted
NCI-H23 lung = tested on: NCI-H23 lung
NCI-H226 lung = tested on: NCI-H226 lung
NCI-H322M lung = tested on: NCI-H322M lung
HOP-62 NSCLC = tested on: HOP-62 NSCLC
NCI-H460 lung = tested on: NCI-H460 lung
HOP-92 NSCLC = tested on: HOP-92 NSCLC
NCI-H522 lung = tested on: NCI-H522 lung
A549/ATCC NSCLC = tested on: A549/ATCC NSCLC
COLO 205 colon = tested on: COLO 205 colon
DU-145 prostate = tested on: DU-145 prostate
K-562 leukemia = tested on: K-562 leukemia
MALME-3M melanoma = tested on: MALME-3M melanoma
MDA-MB-231 breast = tested on: MDA-MB-231 breast
RXF 393 renal = tested on: RXF 393 renal
SF-268 CNS = tested on: SF-268 CNS
SF-295 CNS = tested on: SF-295 CNS
SF-539 CNS = tested on: SF-539 CNS
UACC-257 melanoma = tested on: UACC-257 melanoma
M14 melanoma = tested on: M14 melanoma
786-0 renal = tested on: 786-0 renal

Measured: growth

S=c1[nH]nc(-c2cc3ccc2CCc2ccc(cc2)CC3)n1C1CC1
inactive: NCI-H23 lung 97.8% | NCI-H226 lung 108% | NCI-H322M lung 105% | HOP-62 NSCLC 104% | NCI-H460 lung 103% | HOP-92 NSCLC 96.1% | NCI-H522 lung 89.6% | A549/ATCC NSCLC 108% | COLO 205 colon 113% | DU-145 prostate 108% | K-562 leukemia 97.9% | MALME-3M melanoma 97% | MDA-MB-231 breast 99.5% | RXF 393 renal 105% | SF-268 CNS 103% | SF-295 CNS 93.8% | SF-539 CNS 98% | UACC-257 melanoma 105% | M14 melanoma 97.8%

Cc1ccc(S(=O)(=O)NCCCNc2cc(-c3cn(C(C)(C)C)nc3-c3cccc(O)c3)ccn2)cc1
inactive: NCI-H23 lung 77% | NCI-H226 lung 54.6% | NCI-H322M lung 87.9% | HOP-62 NSCLC 85.1% | NCI-H460 lung 29.9% | HOP-92 NSCLC 71% | A549/ATCC NSCLC 59.6% | 786-0 renal 56.6% | DU-145 prostate 76.1% | K-562 leukemia 11.8% | MALME-3M melanoma 61.9% | MDA-MB-231 breast 62.5% | RXF 393 renal 60.2% | SF-268 CNS 54.8% | SF-295 CNS 51.7% | SF-539 CNS 49.7% | UACC-257 melanoma 72% | M14 melanoma 56.8%
active: COLO 205 colon 8.53%

C=C[C@@H]1C[C@H](O)Cc2cc(F)ccc2N1
inactive: NCI-H23 lung 97.4% | NCI-H226 lung 87% | NCI-H322M lung 112% | HOP-62 NSCLC 88% | NCI-H460 lung 98% | HOP-92 NSCLC 56.2% | A549/ATCC NSCLC 98% | 786-0 renal 100% | COLO 205 colon 107% | DU-145 prostate 102% | K-562 leukemia 102% | MALME-3M melanoma 91.7% | MDA-MB-231 breast 96.1% | RXF 393 renal 106% | SF-268 CNS 94% | SF-295 CNS 101% | SF-539 CNS 108% | UACC-257 melanoma 96.1% | M14 melanoma 97%

CN1C(=O)N(C)C2C1NN=c1s/c(=C\c3cccnc3)c(=O)n12 (stereo not given)
inactive: NCI-H23 lung 86% | NCI-H226 lung 89.3% | NCI-H322M lung 89.1% | HOP-62 NSCLC 82.1% | NCI-H460 lung 83.8% | HOP-92 NSCLC 78.9% | A549/ATCC NSCLC 84% | 786-0 renal 96.5% | COLO 205 colon 87% | DU-145 prostate 95.5% | K-562 leukemia 27.7% | MALME-3M melanoma 71.4% | MDA-MB-231 breast 69.1% | RXF 393 renal 92.4% | SF-268 CNS 84.8% | SF-295 CNS 81.7% | SF-539 CNS 91% | UACC-257 melanoma 85.2% | M14 melanoma 61.1%

O=C(Nc1ccc2c(c1)OCO2)C(=O)c1c[nH]c2cc(F)ccc12
inactive: NCI-H23 lung 79.6% | NCI-H226 lung 73% | NCI-H322M lung 65.3% | HOP-62 NSCLC 54.4% | NCI-H460 lung 41.3% | HOP-92 NSCLC 42.2% | A549/ATCC NSCLC 48.9% | 786-0 renal 57.7% | COLO 205 colon 83.1% | DU-145 prostate 34.5% | K-562 leukemia 26.4% | MALME-3M melanoma 73% | MDA-MB-231 breast 25.6% | RXF 393 renal 75.4% | SF-268 CNS 47.6% | SF-295 CNS 24.2% | SF-539 CNS 56.1% | UACC-257 melanoma 64.4% | M14 melanoma 29.9%
